# Most compounds without a hit are left out; they make up all but 21% or so of the library.
# Cycloheximide cs – Cycloheximide Counterscreen for Small Molecule Inhibitors of Shiga Toxin. 300,000 tested, 12% active. AID 2314, 2010. max response, %. cell reporter, cycloheximide protein synthesis inhibition counterscreen; in the data active means max response mostly above about 13%, no sharp cut-off; inactive means mostly below about 14%; further: read at 38.3 µM for the half of the compounds with a filed dose
# Pf growth 96h – Primary qHTS for delayed death inhibitors of the malarial parasite plastid, 96 hour incubation; 320,000 tested, 6.9% active; AID 504834, 2011; P. falciparum luciferase reporter growth, 96 h; Potency, µM (series often up to 28.7 µM), most hits filed as inhibitors
#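 P. falciparum expressing integrated firefly luciferase, in erythrocytes at 2% hematocrit, 0.05% parasitemia, incubated with compounds 96 h at 37 C, 5% CO2. Growth inhibition read as loss of luminescence; two-generation exposure targets delayed-death apicoplast inhibitors.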
# AMA1-RON2 inh – qHTS for Inhibitors of AMA1-RON; Towards Development of Antimalarial Drug Lead: Primary Screen; AID 720542, 2013; AlphaScreen AMA1-biotinylated RON2 peptide binding; Potency, µM (top dose mostly 58.2 µM), most hits filed as inhibitors; 360,000 tested, 0.2% active; Plasmodium falciparum AMA1 (3D7) - RON2 peptide interaction; further: nearly all actives have a fitted effect of over 45% in size
#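 AMA1 (3D7) with his tag at 25 nM final met compounds first, then biotinylated RON2 peptide at 25 nM; detection used donor plus acceptor beads, 10 µg/mL apiece, read by AlphaScreen after 30 min at room temperature.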
# Pf growth 48h – Primary qHTS for delayed death inhibitors of the malarial parasite plastid, 48 hour incubation; Potency, µM (series often up to 28.7 µM), most hits filed as inhibitors; P. falciparum luciferase growth in erythrocytes, 48 h; 310,000 tested, 5.9% active; AID 504832, 2011
#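 In quantitative HTS format, infected erythrocytes bearing luciferase-reporter parasites were treated for a single generation at 37 C. Luminescence after adding detection reagent served as the growth measure.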
# Shiga toxin inh – A qHTS for Small Molecule Inhibitors of Shiga Toxin; AID 2315, 2010; inhibition, % at 38.7 µM; 290,000 tested, 9.2% active; Vero cells, Shiga toxin protein synthesis inhibition reporter; in the data active means inhibition mostly above about 28%, no sharp cut-off; inactive means mostly below about 43%
# HCV inhibitor – qHTS Assay for Inhibitors of Hepatitis C Virus (HCV); Huh7.5.1 HCVcc-Cre infection, luciferase reporter, 44 h; 340,000 tested, 3.4% active; AID 651820, 2012; Potency, µM (series often up to 41.8 µM), most hits filed as inhibitors
#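 Reporter virus HCVcc-Cre (~0.5 moi) infects cells exposed to compound; seeding density 1,000 cells/well with 4 h settling beforehand. Luminescence, 15 sec read, taken 44 h post-infection following a 15 min RT substrate incubation.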
# Hits are given with their value; – = inactive; ? = inconclusive; · = not tested or not shown; [ ] = dose if it differs, or a comment. Unless noted, the call rests on the fitted dose curve; in most records, active means well fitted curve in the direction sought with a large enough effect; inconclusive means small, poorly fitted or top-dose-only effect, or another doubt; inactive means no such curve, though single readings can be large; an effect the other way counts as inactive or inconclusive.
SMILES,Cycloheximide cs,Pf growth 96h,AMA1-RON2 inh,Pf growth 48h,Shiga toxin inh,HCV inhibitor
COc1ccc(CC(=O)Nc2ccccc2N2CCCCC2)cc1OC,–,?,–,?,–,–
COC(=O)c1[nH]c2ccccc2c1CN1CCOCC1,–,–,–,–,·,–
O=C(CN1CCN(S(=O)(=O)c2ccc(Br)cc2)CC1)Nc1ccc(F)cc1F,13,–,–,–,–,–
O=C(NC1CCCCC1)NC1CC2CCCC(C1)N2C1CCCC1 (centres undefined),–,13.1µM,–,–,–,–
O=C(Nc1ccccc1N1CCCCC1)C1CCN(S(=O)(=O)c2ccccc2C(F)(F)F)CC1,·,?,?,9.28µM,·,?
CN(C)CCCn1c2c(c(SCC(=O)Nc3ccc4c(c3)OCCO4)nc1=O)CCC2,·,–,–,–,·,–
COc1cc(Cl)ccc1OCc1cc(C(=O)N2CCN(c3ccccn3)CC2)no1,–,–,–,–,–,?
Cn1c(=O)c2c(nc(C3CC4C5CCC(C5)C4C3)n2C)n(C)c1=O (centres undefined),·,·,–,·,·,?
CCOC(=O)/C(C)=N/Nc1nc(-c2ccc(NC(C)=O)cc2)cs1,18,10µM,–,?,–,?
CC(=O)c1sc(NC(=O)c2ccccc2)nc1-c1ccccc1,57,–,–,–,96,–
O=C(O)c1cnn2c1C(=O)N(Cc1cccs1)CC2,–,?,–,–,–,–
O=C(Nc1ccccc1N1CCCC1)C1CCN(S(=O)(=O)c2ccccc2C(F)(F)F)CC1,·,?,–,?,·,?
COc1ccc(/C(N)=N/OC(=O)CCCc2ccccc2)cc1OC,27,–,–,–,–,–
COC(=O)C1=C(c2cccc(OCc3ccccc3)c2)C[C@@H]2CC[C@H]1N2C(=O)NCc1cc(C)oc1C(F)(F)F,·,?,–,4.7µM,·,?
CCc1ccc2nc(NC(=O)c3ccc4c(=O)[nH]c(CN5CCOCC5)nc4c3)sc2c1,43,–,–,·,65,?
COc1ccc(Cn2c(CCC(=O)O)nc3cccnc32)cc1,–,–,–,–,–,–
C=CCNc1nc(N)c(C(=O)Nc2cc(C)on2)s1,18.9,·,–,–,38.2,–
CC(=O)Nc1ccc(-c2csc(NNC(=O)c3ccccc3)n2)cc1,–,–,–,–,–,–
CCC(=O)Nc1ccc(-c2csc(NNC(C)=O)n2)cc1,–,–,–,–,–,–
O=C(CSc1ccccn1)Nc1ccc(NC(=O)CSc2ccccn2)cc1,–,–,–,–,–,–
Cc1ccc(S(=O)(=O)N2CCCN(C(C)c3nc4ccccc4c(=O)[nH]3)CC2)cc1 (centres undefined),·,13.1µM,–,?,·,–
O=C(CN1CCN(S(=O)(=O)c2ccc(Br)cc2)CC1)Nc1ccc(F)cc1,–,–,–,4.1µM,–,–
O=C(NC1CCCC1)C(c1ccncc1)N(C(=O)c1csnn1)c1ccc(F)cc1 (centres undefined),–,–,–,–,–,–
O=C(CC12CC3CC(CC(C3)C1)C2)Nc1nncs1,–,–,–,–,–,–
COC(=O)C(NC(=O)c1cccnc1Cl)C(C)C (centres undefined),–,–,–,–,–,–
SMILES,Cycloheximide cs,Pf growth 96h,AMA1-RON2 inh,Pf growth 48h,Shiga toxin inh,HCV inhibitor
COc1ccc(/C=C2\SC(=S)N(CCCC(=O)Nc3ccccc3C(=O)O)C2=O)cc1OC,–,–,–,?,–,–
Cc1ccc(S(=O)(=O)N2CCCCC2CCNC(=O)C(=O)NCc2ccccc2)cc1 (centres undefined),·,?,–,?,·,?
COc1ccc(NC(=O)/C=C/c2ccc(F)cc2)cn1,51.1,–,–,–,107.7,?
CN(C)c1ccc(/C=N/n2cnn(Cc3ccccc3Cl)c2=S)cc1,37.8,–,–,–,97.4,–
CC(C)(C)Cc1c(-c2ccccc2)nc2ccc(Cl)cn12,·,·,–,·,·,·
O=C(CCC(=O)N1CCN(c2cccc(Cl)c2)CC1)N1CCN(c2ccccc2)CC1,–,?,–,?,–,?
CC(=O)Nc1ccc(Nc2nc(C)c([N+](=O)[O-])c(Nc3ccc(NC(C)=O)cc3)n2)cc1,–,2.1µM,–[2.32 µM],–,–,?
COc1ccccc1-[n+]1c(C)cc(/C=C2\Sc3ccccc3N2C)cc1C,32,0.59µM,–,0.93µM,–,?
CN(C)S(=O)(=O)c1cccc(COC(=O)c2ccc(Cl)cc2O)c1,45,–,–,?,106,?
CC(C)(C)c1ccc(C(=O)N2CCC2(C)C(=O)Nc2cccc(C#N)c2)cc1 (centres undefined),·,·,–,·,·,·
CCCC(=O)Nc1nnc(SCC(=O)NCc2cccs2)s1,–,?,–,–,–,–
Cc1cc(NC(=O)c2sc(Nc3ccc(F)cc3)nc2N)no1,28.3,–,–,–,–,–
Cc1nnc(SCC(=O)Nc2nccs2)n1C(C)C,–,–,–,–,–,–
CCOC(=O)[C@]12Cc3cc(Cl)ccc3[C@H]1N(Cc1ccccc1)C(=O)c1ccccc12,·,·,–,·,·,–[8.37 µM]
CCCCNC(=O)C1(C)CCN1C(=O)c1ccc(C)c(F)c1 (centres undefined),·,·,–,·,·,·
CC1CCCCN1C(=O)Cc1ccc(Cl)cc1 (centres undefined),14,–,–,–,–,–
COc1ccc(C2CC(=O)C3=C(C2)NC(C)=C(C(=O)Nc2ccccc2C)C3c2coc3ccc(C)cc3c2=O)cc1OC (centres undefined),–,?,–,2.33µM,–,?
CC1(C)Cc2c(cnn2-c2cccc(F)c2)C(NC(=O)C2CCOCC2)C1 (centres undefined),–,?,–,–,–,–
Cc1ccc(CCNC(=O)C23CN(Cc4ccccc4)CC2C(c2ccc([N+](=O)[O-])cc2)=NO3)cc1 (centres undefined),–,?,?,?,–,–
COC(=O)C1=C(c2cccc(OCc3ccccc3)c2)C[C@@H]2CC[C@H]1N2C(=O)NCc1ccccc1,·,?,–,13µM,·,?
COc1ccc(C(=O)N2CCC(n3c(C)nc4cc(F)ccc43)CC2)cc1,–,–,–,–,–,–
